Most compounds without a hit are left out; they make up all but 1.8% or so of the library.
RAD52 anneal inh – RAD52 (human) annealing inhibition; inhibition, % at 18.7 µM; AID 651710; recombinant RAD52 DNA annealing, FRET fluorescence; P43351; actives 0.46% (n = 360,000);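 active = every replicate showing at least 50% inhibition; inconclusive = mean inhibition at least 50% but not in every replicate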
Target sequence (P43351 whole entry, looked up): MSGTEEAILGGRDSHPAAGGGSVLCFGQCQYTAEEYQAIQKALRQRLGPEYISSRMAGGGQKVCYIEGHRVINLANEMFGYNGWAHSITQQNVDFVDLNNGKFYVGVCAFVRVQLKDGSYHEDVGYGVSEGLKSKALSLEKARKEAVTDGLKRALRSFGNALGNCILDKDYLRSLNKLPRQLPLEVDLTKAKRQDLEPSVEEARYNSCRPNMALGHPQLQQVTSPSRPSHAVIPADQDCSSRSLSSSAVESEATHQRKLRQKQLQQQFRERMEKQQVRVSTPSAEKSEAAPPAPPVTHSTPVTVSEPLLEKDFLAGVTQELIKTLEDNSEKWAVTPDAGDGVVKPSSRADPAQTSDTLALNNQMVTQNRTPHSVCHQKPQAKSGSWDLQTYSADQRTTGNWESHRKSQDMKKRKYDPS
F508del corr – correctors of CFTR F508del function in bronchial epithelial cells. CFBE cells, YFP halide quenching; stimulated with forskolin plus potentiator P3; % fluorescence drop versus neutral controls. activity (quench increase), % at 7.58 µM. actives 0.36% (n = 350,000). AID 720511;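 active = mean added fluorescence quench of at least 8% versus neutral control, with both replicates also reaching 8%; inconclusive = only one of the mean or replicate conditions met; inactive = mean below 8% and not both replicates reaching 8%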;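 also: cells transiently co-express mutant CFTR-F508del with the halide-sensitive YFP; corrector assay measuring rescue of mutant channel to the surface after 24 h compound exposure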
LGR2 inh – blocks bursicon-induced cAMP signaling via Drosophila LGR2; inhibition, % at 9.99 µM; HEK293 LGR2, CRE-luciferase, bursicon-stimulated, 4 h; actives 0.35% (n = 380,000);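 active = drop in luminescence signal, shown as inhibition above about 50% in the replicate tests, limit read from the data, passing the limit was not always enough; inconclusive = probably only some replicates passing the limit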;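 also: agonist challenge used bursicon conditioned medium at about half maximal strength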
RAD54 branch – RAD54 (human) branch migration inhibition; actives 0.14% (n = 360,000); RAD54 Holliday junction branch migration, FAM/BHQ fluorescence; AID 602329; inhibition, % at 10.4 µM; Q92698;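 active = mean normalized replicate activity at least 40 and at least half of replicates scoring 40 or more; inconclusive = only one of the two criteria met; inactive = mean below 40 and under half of replicates reaching 40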;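 also: inhibitors cause a drop in the FAM fluorescence signal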
GSIS activator – GLuc luminescence reporter in INS-1E cells, primary screen for activators of glucose-dependent secretion of insulin; activation, % at 16.6 µM; actives 0.61% (n = 370,000); INS-1E GLuc reporter insulin secretion, 2-3 h;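 active = lowest replicate activation of at least 40%, so every replicate reaches that level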
EWS-Fli inh – EWS/Fli transcriptional activity inhibition | actives 0.67% (n = 350,000) | inhibition, % at 12.6 µM | A673 NR0B1-luciferase reporter, viability-normalised;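 active = mean inhibition of at least 50% after viability correction, with every replicate also passing that limit; inconclusive = mean reaches 50% but only one of two replicates passes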;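 also: firefly luciferase signal divided by Alamar Blue viability fluorescence both relative to DMSO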
RAD52 DNA ctr – binds DNA, flagging false RAD52 inhibitor hits | shares compounds with RAD52 anneal inh | Salmon sperm DNA/acridine orange FP displacement, DNA binding | AC50, µM | actives 8% (n = 1,000) | AID 652128;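 active = fitted half-maximal concentration for signal loss at or below twice the highest dose tested, in every separate run, actives reach about 64 µM in these data; inconclusive = runs disagree, or flat partial signal loss, or poor fit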
A number is an active result; - = inactive; ? = inconclusive; . = no result given; ! = not active in a repeat.

SMILES | RAD52 anneal inh | F508del corr | LGR2 inh | RAD54 branch | GSIS activator | EWS-Fli inh | RAD52 DNA ctr
COc1ccc(NC(=O)Nc2ccc3c(c2)C(=O)N([C@H](C)CO)C[C@@H](C)[C@@H](CN(C)Cc2ccc(C(F)(F)F)cc2)OCCCC[C@H](C)O3)cc1 | - | - | - | - | - | - | .
Cc1cc(C)c2sc(N(CCCN(C)C)C(=O)c3ccc(Br)s3)nc2c1 | 58 | - | - | - | - | - | -
CN1CCN(CCCN2c3ccccc3Sc3ccc(C(F)(F)F)cc32)CC1 | 50! | - | - | - | - | - | -
COc1ccc(/C=C(\C#N)c2nc3ccccc3[nH]2)cc1O | - | - | - | - | - | - | .
O=C(Nc1cccc(C(=O)Nc2cccc(Br)c2)c1)c1ccccc1 | 94 | - | - | - | - | - | -
CC(=O)N1CCN(c2ccc(N)cc2)CC1 | 58 | - | . | - | . | - | -
C[C@H](CO)N1C[C@H](C)[C@H](CN(C)Cc2ccc(-c3ccccc3)cc2)OCc2ccccc2-c2ccccc2C1=O | - | - | - | . | - | . | .
Cc1ccc2nc(N(CCCN(C)C)C(=O)CN3C(=O)c4ccccc4C3=O)sc2c1 | 62 | - | - | . | - | - | -
COc1ccc2c(c1)[C@@]1(OCCC=C[C@H]1C)C(=O)N2C/C=C(\C)CCC=C(C)C | - | - | - | . | - | - | .
CCc1cc(C(=O)Nc2cc(S(=O)(=O)N(CC)CC)ccc2N2CCN(C)CC2)sc1C | 89 | - | - | - | - | - | -
CC(=O)c1ccc(Nc2nc(C(N)Cc3ccc(N)cc3)cs2)cc1 (stereo not drawn) | 87 | - | - | - | - | - | -
CC[C@@H](C)[C@@H]1CN([C@@H](CN2CCC[C@H]2CN2C(N)=NC[C@H]2CC(C)C)C(C)C)C(=N)N1CCc1ccc(Cl)c(Cl)c1 | 50 | - | - | - | - | - | -
C[C@@H]1CN([C@H](C)CO)C(=O)c2cccc(NC(=O)Nc3cccc4ccccc34)c2O[C@H]1CN(C)S(=O)(=O)c1ccc(F)cc1 | - | - | - | . | - | - | .
CCOc1cc(/C=N/n2cnnc2)ccc1OS(=O)(=O)c1ccccc1 | - | - | - | - | - | - | .
CC(=O)Nc1ccc(CNc2nc(NC(C)C)nc3cc(-c4ccccc4)sc23)cc1 | 97 | - | - | - | - | 60 | -
CCOC(=O)c1c(NC(C)=O)sc2c(OCCN(CC)CC)c(Br)ccc12 | 61 | - | - | . | - | - | -
Cc1cc[n+](CC[n+]2ccc(C)cc2)cc1 | - | - | - | - | - | - | .
CC(C(=O)c1ccc(-c2ccccc2)cc1)[n+]1cccc(NC(=O)c2ccccc2)c1 (stereo not drawn) | 58 | - | - | ? | - | - | -
COc1cc(/C=N/NC(=O)CNC(=O)c2ccncc2)ccc1O | - | - | - | - | - | . | .
CCN1C(=O)N/C(=C/c2ccc(C)o2)C1=O | - | - | - | . | - | - | .
Cc1ccc(NCCN(C)C)c2c(=O)c3cc(O)ccc3sc12 | 84 | - | - | . | - | 52 | 12µM
CCC[C@@H](CN1CCC[C@H]1CN1C(N)=NC[C@H]1CC(C)C)N1C[C@@H]([C@H](C)CC)N(CCc2ccc(Cl)c(Cl)c2)C1=N | 51 | - | - | - | - | - | -
O=Cc1ccc(Oc2ccc(F)cc2)nc1 | - | . | - | - | - | - | .
CN1CCN(CC(O)COc2ccc(C34CC5CC(CC(C5)C3)C4)cc2)CC1 (stereo not drawn) | 56 | - | - | - | - | - | -
NC(c1ccccc1)c1csc(Nc2ccc(C(=O)c3ccccc3)cc2)n1 (stereo not drawn) | 62 | - | - | - | - | - | -
SMILES | RAD52 anneal inh | F508del corr | LGR2 inh | RAD54 branch | GSIS activator | EWS-Fli inh | RAD52 DNA ctr
COc1cccc(NC(=O)CSc2nc3c(sc4ccccc43)c(=O)n2CCN(C)C)c1 | 74 | - | - | . | - | - | -
COC(=O)Cn1cc(C(=O)OC)c2ccccc21 | . | . | . | - | . | . | .
CCOc1ccc(CCN2C(=S)N([C@@H](CC(C)C)CN3CCCC3CN3C(=S)NC[C@@H]3Cc3ccc(O)cc3)C[C@@H]2Cc2ccc(O)cc2)cc1 (stereo partly drawn) | 79 | - | - | - | - | - | -
C[C@@H]1CCCCO[C@@H](CN(C)S(=O)(=O)c2ccc(F)cc2)[C@@H](C)CN([C@@H](C)CO)C(=O)c2cc(NC(=O)Nc3cccc4ccccc34)ccc2O1 | - | - | - | - | - | - | .
Nc1ccc(N2CCN(c3ccc(F)cc3)CC2)cc1 | - | - | . | . | - | - | .
C[S+](CC[C@H](N)C(=O)O)C[C@H]1O[C@@H](n2cnc3c(N)ncnc32)[C@H](O)[C@@H]1O (stereo partly drawn) | . | . | . | - | . | . | .
CC1CCCCN1CC(=O)Nc1ccc(N2CCCCCC2)cc1 (stereo not drawn) | 93 | - | - | . | - | - | -
Cc1cc(C(=O)Nc2ncc(C)s2)c2ccccc2n1 | - | - | - | . | - | - | .
COc1ccc(S(=O)(=O)N2CCc3ccccc3C2)cc1C(=O)O | - | - | - | - | - | - | .
C#CCOCCOCCOCCNc1nc(N2CCN(C(=O)[C@H](CO)n3cc([C@@H](N)C(C)C)nn3)CC2)nc(N2CCN(C(=O)[C@H](CCCCN)n3cc([C@@H](N)[C@H](C)CC)nn3)CC2)n1 | 61 | - | - | - | . | - | -
Cc1cccc2nc(-c3ccccc3)c(-c3ccc(CN4CCC(c5nc6ccccc6[nH]5)CC4)cc3)nc12 | 60 | - | - | . | - | - | -
CCOC(=O)C1CCCN(C(=O)C2c3ccccc3Oc3ccccc32)C1 (stereo not drawn) | . | . | . | - | . | . | .
Cc1ccnc(NC(=O)COc2ccccc2[N+](=O)[O-])c1 | - | - | - | . | - | - | .
Cc1noc(C)c1NC(=O)N(C)C[C@@H]1OCc2ccccc2-c2c(n(C)c3ccccc23)C(=O)N([C@H](C)CO)C[C@@H]1C | - | - | - | - | - | - | .
C=CCn1c(CSc2nnc(-c3ccccc3)n2C)n[nH]c1=S | - | - | - | - | - | - | .
CCCCCCCN1C2=NCCN2c2ccccc21 | - | - | - | - | - | - | .
CCOC1=C2CN(S(=O)(=O)c3ccc(C)cc3)[C@H](c3ccccc3)C[C@@H]2N(S(=O)(=O)c2ccccc2)[C@H](c2ccccc2)C1 | - | - | - | - | - | - | .
O=C(Nc1cc(F)ccc1F)N[C@H]1CC[C@@H](CCNC(=O)c2cnccn2)O[C@@H]1CO | - | - | - | - | - | - | .
Fc1ccc(/C=N/NC(=S)Nc2cccnc2)cc1F | - | - | - | . | - | - | .
CN1/C(=C/C=C/c2n(C)c3cc([N+](=O)[O-])c([N+](=O)[O-])cc3[n+]2C)C(C)(C)c2ccccc21 | 61 | - | ? | - | - | - | 38µM
CCN1CCN(CCCNC(=O)C2CCN(c3nnc(-n4c(C)ccc4C)s3)CC2)CC1 | 73 | - | - | - | - | - | -
C#CCOCCOCCOCCNc1nc(N2CCN(C(=O)Cn3cc(CCCN=C(N)N)nn3)CC2)nc(N2CCN(C(=O)[C@H](CCCCN)n3cc(CCCC)nn3)CC2)n1 | 51 | - | - | - | - | - | -
COc1ccc(NC(=O)CCN2CCN(c3ccc(F)cc3)CC2)cc1 | - | - | - | - | - | - | -

High-throughput results deposited in PubChem by Broad Institute.
